# Rows were chosen to be rich in hits. Some 2.8% of all compounds tested hit in one or more screens of this group.
# MsrA inh: inhibits bovine methionine sulfoxide reductase A | purified bovine MsrA, absorbance read-out | inhibition, % at 15.5 µM | 0.75% of 360,000 active | AID 651718; in the data active = inhibition above about 4.5%;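 also: 0% = vehicle wells with enzyme and 100% = reference inhibitor wells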
# KLK7 zymogen act: activates the human kallikrein-7 zymogen | P49862 | purified proKLK7, EDANS-DABCYL substrate fluorescence; 100% is mature enzyme control, 0% vehicle | activation, % at 7 µM | 0.9% of 370,000 active;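 active = activation above the mean of all tested compounds plus 3 SD, computed per campaign excluding outliers beyond control limits, cut at about 13% in these data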
# Target sequence (P49862 whole entry, looked up): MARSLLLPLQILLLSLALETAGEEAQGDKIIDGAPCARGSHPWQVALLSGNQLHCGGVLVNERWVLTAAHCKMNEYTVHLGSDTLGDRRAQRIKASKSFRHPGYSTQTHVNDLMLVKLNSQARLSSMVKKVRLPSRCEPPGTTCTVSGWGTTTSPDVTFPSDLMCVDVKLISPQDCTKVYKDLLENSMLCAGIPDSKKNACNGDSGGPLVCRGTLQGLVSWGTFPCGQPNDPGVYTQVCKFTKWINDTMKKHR
# SMARCA2 act: activators of SMARCA2 function; AID 652017; 1% of 370,000 active; MG213 cells, MMTV-luciferase reporter, dexamethasone, overnight; activation, % at 9.1 µM; in the data active = activation above about 7.8%;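 also: 0% = vehicle wells and 100% = reference activator wells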
# MsrA act: bovine methionine sulfoxide reductase A activation. purified bovine MsrA, absorbance read-out. activation, % at 10.6 µM. 0.3% of 360,000 active. AID 602163; in the data active = activation above about 7.5%;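 also: 0% = vehicle and 100% = reference activator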
# SMARCA2 conf: SMARCA2 activation, confirmation screen; shares compounds with SMARCA2 act; MG213 cells, MMTV-luciferase with dexamethasone, luminescence, overnight; MG213 cells expressing E1A, Rb sequestered; DMSO wells 0%, reference activator 100%; activation, % at 9.1 µM; 30% of 3,500 active; AID 652260;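 active = activation above its plate's cutoff, the mean activation of tested wells plus 3 SD, cut at about 7.9% in these data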
# VP16 Luc act: counter-screen for SMARCA2 activators: GAL4-VP16 luciferase reporter activation. HEK293 GAL4-VP16 pG5luc reporter, luciferase luminescence; scaled: DMSO wells 0%, SAHA wells 100%. 41% of 3,500 active. activation, % at 9.1 µM. shares compounds with SMARCA2 act. AID 686939;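 active = activation above the solvent-only control well mean plus 3 SD, averaged across control plates, cut at about 5.2% in these data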
# Active calls of the source: *; . = not tested or not shown.
SMILES,MsrA inh,KLK7 zymogen act,SMARCA2 act,MsrA act,SMARCA2 conf,VP16 Luc act
Cc1ccccc1OCc1nc2ccccc2[nH]1,0,0,8.9*,-3,2,14*
COC(=O)/C=C1\OCc2cc(C)ccc21,0,1,13*,.,7,3
Clc1ccc(-c2csc(Nc3ccccc3)[n+]2Cc2ccco2)c(Cl)c1,1,1,9.0*,-2,4,6.1*
CC(C)C(C#CC1CC1)N(Cc1ccc2c(c1)OCO2)C(N)=NC(=O)/C=C/c1ccccc1 (stereo not given),.,1,-4,.,.,.
CC1(C(=O)NS(=O)(=O)c2ccccc2C(F)(F)F)CCN1C(=O)CCc1cccs1 (stereo not given),-1,0,8.7*,1,-3,2
O=C(C=Cc1cccc(Cl)c1)c1ccccc1,0,1,10*,-1,2,2
O=C(c1ccc(Cl)cc1)C1CCN(Cc2ccccc2)CC1,0,0,8.2*,0,-3,-1
Cc1ccc(C)c(C(O)c2ncc(-c3ccccc3Cl)[nH]2)c1 (stereo not given),0,0,0,-3,.,.
Cc1ccc(CSc2nn3c(=O)c(C)nnc3s2)cc1,1,0,8.6*,-4,2,1
COC(=O)NCC(C)OC(=O)Nc1ccc(Cl)cc1 (stereo not given),1,0,-2,-4,.,.
CCOc1ccc(-n2c(SCC(=O)Nc3ccc(S(=O)(=O)Nc4cc(C)nc(C)n4)cc3)nnc2-c2cccc(C)c2)cc1,.,0,2,.,.,.
COc1ccc2cc(C#N)c(SCC(=O)NNC(=O)Cc3ccccc3)nc2c1,1,-1,9.1*,-2,1,1
COc1cc(C)ccc1OCc1cc(C(=O)N2CCN(C)C[C@@H]2c2ccccc2)no1,0,0,8.7*,0,4,2
CC(c1nc2ccccc2[nH]1)n1c(=O)c(-c2ccco2)nc2ccccc21 (stereo not given),1,0,0,.,.,.
O=C(C[C@@H]1CC[C@@H]2[C@H](COC[C@H](O)CN2C(=O)Nc2ccc(F)cc2)O1)NCCc1ccncc1,0,0,-4,.,.,.
NC(=O)C1CC(=O)N(c2ccc(OCc3c(Cl)cccc3Cl)cc2)C1 (stereo not given),-1,0,8.7*,-1,-5,1
COc1ccc(N2CC(C(=O)Nc3cc(C)on3)CC2=O)cc1 (stereo not given),0,0,8.0*,-2,0,0
Nc1cc(N)nc(SCc2ccccc2)n1,0,0,5,2,.,.
O=C(COc1ccccc1)NCCSc1ccccc1,-1,1,9.4*,-2,10*,7.7*
Cc1cccc(NC(=O)CNC(=O)CN2C(=O)NC(C)(CCC(C)C)C2=O)c1C (stereo not given),-2,0,-2,0,.,.
COCc1cc(=O)n2[nH]c(-c3ccc(C)cc3)cc2n1,0,1,10*,-3,8.9*,5
Cc1ccccc1C(=O)N1CCC[C@@H]1C(=O)N1CCC[C@H]1C(=O)NCc1ccccc1,1,0,-6,.,.,.
Cc1cc(NC(=O)CSc2nc3c(C)ccc(C)c3cc2C#N)no1,1,0,-4,0,.,.
COCCCN1C(=O)[C@H](CC(=O)NCCC(C)C)[C@]2(C(=O)OC)CCCCC=C12,.,0,0,.,.,.
COc1cccc(C(=O)Nc2ccccc2NC(=O)c2cccc(OC)c2)c1,-1,0,-1,-10,.,.
SMILES,MsrA inh,KLK7 zymogen act,SMARCA2 act,MsrA act,SMARCA2 conf,VP16 Luc act
CC(=O)Nc1cccc(C(=O)N/N=C/c2cccc(C)n2)c1,0,0,11*,-1,-5,-1
Cc1nccc(-c2cc(-c3ccc(Cl)cc3Cl)no2)n1,0,0,16*,-4,14*,3
Cc1cc(NC(=O)CSc2nnnn2-c2cc(Cl)ccc2C)no1,1,0,8.1*,-5,-3,1
CCOC(=O)c1nc2ccccc2c(=O)[nH]1,1,0,9.3*,-6,4,2
CCc1ccc(NC(=O)c2n[nH]c(=O)c3ccccc23)cc1,0,0,8.6*,-1,7,6.3*
O=C(CSc1nnc(-c2cccs2)n1Cc1ccco1)Nc1ccc(OCc2ccccc2)cc1,.,1,-2,.,.,.
CCC(C)NC(=O)CSc1nnc(-c2cc(OC)c(OC)c(OC)c2)o1 (stereo not given),.,0,-4,.,.,.
C[C@H](O)[C@@H]1CN2CCc3ccc(N4CCOCC4)cc3[C@@H]2C[C@@H]1N(C)C(=O)c1ccco1,.,0,-1,.,.,.
